Results: PubChem BioAssay AID1159580 (chemical genetic matrix, 2015)
Where “and” joins values, the source holds several entries; their conditions need not be identical. Equal values may be shown once. Out of some 5,500 compounds screened, about 2,000 (36%) were called active. Not shown: some 18% with an inconclusive outcome. Rule as the data show it: active = normalized growth mostly below about 0.91 (no sharp cut-off); inconclusive = no clear call, values can overlap the other calls; inactive = mostly above about 0.92. The list shows a part of the results.

Experiment: chemical genetic growth profiling, strain panel (AID 1159580);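 also: tested at 20 µM; growth read once vehicle control cultures reached saturation at 30 °C; 1 = growth at the plate median or of vehicle wells; lower values mean less growth of the strain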
Conditions: S. cerevisiae deletion strains, growth OD

Measured: normalized growth

COc1ccc2c(c1)OC1(O)COc3cc(OC)c(OC)cc3C1=C2 (stereo unspecified)
active: locus YDR392W, strain spt3, stronger effect = lower value 0.734
inactive: locus YAL013W, strain DEP1, stronger effect = lower value 0.99 | locus YAL021C, strain ccr4, stronger effect = lower value 1 | locus YAL026C, strain drs2, stronger effect = lower value 0.97 | locus YAL030W, strain snc1, stronger effect = lower value 0.973 | locus YBL061C, strain skt5, stronger effect = lower value 0.968 | locus YBR009C, strain hhf1, stronger effect = lower value 1 | locus YBR021W, strain FUR4, stronger effect = lower value 1.01 | locus YBR023C, strain chs3, stronger effect = lower value 0.979 | locus YBR171W, strain sec66, stronger effect = lower value 0.965 | locus YBR229C, strain ROT2, stronger effect = lower value 1.01 | locus YBR231C, strain swc5, stronger effect = lower value 0.939 | locus YBR279W, strain paf1, stronger effect = lower value 0.984 | locus YCL011C, strain gbp2, stronger effect = lower value 0.983 | locus YCL016C, strain dcc1, stronger effect = lower value 1.01 | locus YCL029C, strain bik1, stronger effect = lower value 0.981 | locus YCL069W, strain vba3, stronger effect = lower value 0.988 | locus YCR088W, strain abp1, stronger effect = lower value 0.978 | locus YDL005C, strain med2, stronger effect = lower value 0.978 | locus YDL035C, strain GPR1, stronger effect = lower value 0.974 | locus YDL040C, strain nat1, stronger effect = lower value 0.971 | locus YDL074C, strain BRE1, stronger effect = lower value 0.992 | locus YDL101C, strain DUN1, stronger effect = lower value 1.02 | locus YDL134C, strain PPH21, stronger effect = lower value 1.01 | locus YDL185W, strain tfp1, stronger effect = lower value 0.983 | locus YDL192W, strain arf1, stronger effect = lower value 0.977 | locus YDR001C, strain nth1, stronger effect = lower value 0.98 | locus YDR069C, strain doa4, stronger effect = lower value 0.961 | locus YDR101C, strain arx1, stronger effect = lower value 0.972 | locus YDR137W, strain rgp1, stronger effect = lower value 0.934 | locus YDR150W, strain NUM1, stronger effect = lower value 1.01 | locus YDR159W, strain sac3, stronger effect = lower value 0.897 | locus YDR162C, strain NBP2, stronger effect = lower value 1.01 | locus YDR195W, strain ref2 0.992 | locus YDR297W, strain sur2, stronger effect = lower value 0.978 | locus YDR318W, strain mcm21, stronger effect = lower value 0.949 | locus YDR334W, strain swr1, stronger effect = lower value 0.982 | locus YDR335W, strain msn5, stronger effect = lower value 0.996 | locus YDR388W, stronger effect = lower value 0.981 | locus YDR502C, strain sam2, stronger effect = lower value 0.985 | locus YEL003W, strain gim4, stronger effect = lower value 0.962 | locus YEL037C, strain rad23, stronger effect = lower value 0.99 | locus YEL061C, strain CIN8 (second series), stronger effect = lower value 0.978 | locus YEL061C, strain CIN8, stronger effect = lower value 1 | locus YER015W, strain faa2, stronger effect = lower value 0.993 | locus YER016W, strain bim1, stronger effect = lower value 0.971 | locus YER110C, stronger effect = lower value 0.976 | locus YER111C, strain swi4, stronger effect = lower value 0.97 | locus YER155C, strain BEM2 (second series), stronger effect = lower value 0.904 | locus YER155C, strain BEM2, stronger effect = lower value 1 | locus YER167W, strain BCK2, stronger effect = lower value 0.963 | locus YFR010W, strain ubp6, stronger effect = lower value 0.965 | locus YGL078C, strain dbp3, stronger effect = lower value 1.01 | locus YGL086W, strain mad1, stronger effect = lower value 0.97 | locus YGL167C, strain pmr1, stronger effect = lower value 0.985 | locus YGL173C, strain kem1, stronger effect = lower value 0.94 | locus YGL227W, strain vid30, stronger effect = lower value 0.978 | locus YGL240W, strain doc1, stronger effect = lower value 0.942 | locus YGL248W, strain PDE1, stronger effect = lower value 1.01 | locus YGL253W, strain hxk2, stronger effect = lower value 0.929 | locus YGR078C, strain PAC10, stronger effect = lower value 0.985 | locus YGR135W, strain pre9, stronger effect = lower value 0.985 | locus YGR229C, strain SMI1, stronger effect = lower value 0.967 | locus YGR252W, strain gcn5, stronger effect = lower value 0.873 | locus YHR013C, strain ard1, stronger effect = lower value 0.977 | locus YHR027C, strain rpn1, stronger effect = lower value 0.986 | locus YHR030C, strain SLT2, stronger effect = lower value 0.996 and 0.931 | locus YHR079C, strain IRE1 (second series), stronger effect = lower value 0.972 | locus YHR079C, strain IRE1, stronger effect = lower value 0.925 | locus YHR094C, strain hxt1, stronger effect = lower value 0.989 | locus YHR129C, strain ARP1, stronger effect = lower value 1.01 | locus YHR142W, strain chs7, stronger effect = lower value 0.926 | locus YHR200W, strain rpn10, stronger effect = lower value 0.972 | locus YIL066C, strain RNR3, stronger effect = lower value 0.986 | locus YIL073C, strain SPO22, stronger effect = lower value 0.895 | locus YIL125W, strain kgd1, stronger effect = lower value 0.997 | locus YIR030C, strain dcg1, stronger effect = lower value 0.987 | locus YJL092W, strain hpr5, stronger effect = lower value 0.979 | locus YJL095W, strain BCK1 (second series), stronger effect = lower value 0.98 | locus YJL095W, strain BCK1, stronger effect = lower value 0.965 and 0.92 | locus YJL115W, strain asf1, stronger effect = lower value 0.983 | locus YJL129C, strain trk1, stronger effect = lower value 0.979 | locus YJL134W, strain LCB3, stronger effect = lower value 1 | locus YJL154C, strain vps35, stronger effect = lower value 0.977 | locus YJL164C, strain tpk1, stronger effect = lower value 0.983 | locus YJL166W, strain qcr8, stronger effect = lower value 0.948 | locus YJL168C, strain set2, stronger effect = lower value 0.989 | locus YJL187C, strain SWE1 (second series), stronger effect = lower value 1.01 | locus YJL187C, strain SWE1, stronger effect = lower value 0.999 | locus YJR043C, strain POL32, stronger effect = lower value 0.97 | locus YJR066W, strain TOR1, stronger effect = lower value 0.9
